Measured values as given in PubChem BioAssay AID2129 (The Scripps Research Institute Molecular Screening Center, 2009).
Screen size: about 320,000 compounds; about 2,200 (0.69%) were called active. For the sample, actives were picked, then their nearest neighbours and some compounds at random. A number with no mark means an inactive call.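 Rule for the calls: active = inhibition above the mean of all tested compounds plus 3 SD, cutoff set per campaign (cut at about 30% in these data); inactive = the rest.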

Biological target: Bcl-2-like protein 1 (Homo sapiens) (UniProt Q07817)
Sequence (Q07817 whole entry, looked up): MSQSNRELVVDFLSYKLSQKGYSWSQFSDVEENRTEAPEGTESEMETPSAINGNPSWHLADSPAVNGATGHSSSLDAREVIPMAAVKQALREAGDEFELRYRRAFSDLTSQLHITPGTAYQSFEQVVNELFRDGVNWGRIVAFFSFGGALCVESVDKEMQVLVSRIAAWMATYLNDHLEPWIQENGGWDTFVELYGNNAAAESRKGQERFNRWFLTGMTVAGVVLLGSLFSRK
Test: Bcl-xL/Bim BH3 interaction blockers – biochemical, fluorescence polarization, HTS, primary screen (AID 2129);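 note: 0% = DMSO wells and 100% = unlabeled Bim-BH3 peptide competitor; inhibitors lower millipolarization by displacing the labeled peptide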
Conditions: GST-Bcl-xL / FITC-Bim BH3 peptide fluorescence polarization; at 10.9 µM; stronger effect = higher value

SMILES	inhibition
CCOc1ccc2nc(N3CCCN(C(=O)Nc4ccccc4C)CC3)c(C#N)cc2c1	46.6% (active)
O=C(NC(=S)Nc1ccc(Cl)c(C(=O)O)c1)c1cncc(Br)c1	-0.3%
COc1cccc(-c2nc(CS(=O)CC(=O)NCc3ccc(F)cc3)c(C)o2)c1 (stereo not given)	7.05%
CN(C)[C@@H]1C(=O)C(C(N)=O)=C(O)[C@@]2(O)C(=O)C3=C(O)c4c(O)ccc(Cl)c4[C@@H](O)[C@H]3C[C@@H]12	15.2%
CN(C)C(=O)CSc1n[nH]c(-c2ccco2)n1	1.16%
COc1ccc(-n2ncc3c2CC(C)(C)CC3NC(=O)CCc2c(C)nn(C)c2C)cc1 (stereo not given)	6.1%
Cc1cc(S(=O)(=O)NCc2ccccn2)c(Cl)cc1Cl	4.73%
CC(C)C1N=C2c3ccccc3N=C(SCC(=O)c3ccc(O)c(O)c3)N2C1=O (stereo not given)	13.5%
CNC(=S)NNC(=O)c1oc2nc(-c3ccccc3)cc(-c3ccco3)c2c1N	30.6% (active)
CC(=O)N1c2ccc(S(=O)(=O)N3CCC(C(=O)NC4CCCC(C)C4C)CC3)cc2CC1C (stereo not given)	0.13%
CC(=O)NNC(=O)c1csc(Cc2c(Cl)sc3ccc(Cl)cc23)n1	1.7%
COc1cc(OC)cc(-c2c(-c3cccs3)c3cc(-c4ccc(OC)cc4F)ccc3n2C)c1	-0.84%
CCC(C)NC(=O)/C=C/c1ccc(S(=O)(=O)NCc2ccco2)cc1 (stereo not given)	3.42%
CCC1(C)Cc2c(sc3nc(SC)[nH]c(=O)c23)CO1 (stereo not given)	0.11%
COc1ccc(OC)c(CCNC(=O)CCn2ccc3cc(S(=O)(=O)N4CCCC4)ccc32)c1	0.09%
CCOc1ccc(C(=O)NC(C(=O)NCc2ccccn2)C(C)C)cc1 (stereo not given)	-3.49%
COc1ccc(Nc2cc(Cl)ccc2C(=O)O)cn1	50.8% (active)
O=C(COC(=O)/C=C/c1nc2ccccc2s1)Nc1ccccc1Oc1ccccc1	-1.24%
O=C(NCc1cc(C(F)(F)F)cc(C(F)(F)F)c1)C1CC(c2cccc(F)c2)=NO1 (stereo not given)	1.88%
COc1ccc(C(=O)C2CCCN(C(=O)c3ccc(OC)o3)C2)c(C)c1 (stereo not given)	7.44%
CCOC(=O)c1cc(C#N)c(N2CCCCC2)nc1-c1ccccc1	-1.67%
Cc1ccc(SCC(=O)c2cc(C)c(OC(=S)N(C)C)c(C)c2)cc1	-0.01%
Cc1ccc(SCC(=O)Nc2nncs2)cc1	-0.16%

SMILES	inhibition
O=C(NCC1(N2CCCCC2)CCCCC1)c1ccc(NS(=O)(=O)c2ccc(F)cc2)cc1	5.4%
Cc1nc2cc(NC(=O)NCc3ccccc3)ccc2o1	-3.22%
CC(C)c1ccc(N2CC(C(=O)Nc3nccs3)CC2=O)cc1 (stereo not given)	-0.59%
O=C(Nn1c(SCc2ccc([N+](=O)[O-])cc2)nc2ccccc2c1=O)c1ccc(F)cc1	-2.84%
CCCOc1ccc(C2c3c(oc4cc(C)c(C)cc4c3=O)C(=O)N2CCCN2CCOCC2)cc1 (stereo not given)	11.6%
CCCc1cc(=O)[nH]c(SCC(=O)N2CCN(S(=O)(=O)c3ccc(C)cc3C)CC2)n1	3.73%
NS(=O)(=O)c1ccc(NC(=O)COC(=O)c2c3c(nc4ccccc24)/C(=C\c2ccc4c(c2)OCO4)CCC3)cc1	34.1% (active)
COc1cc(C(=O)NCc2ccc3c(c2)cc(C)n3C)cc(OC)c1OC	33.2% (active)
Fc1ccc(CNc2nc3ccccc3n3nnnc23)cc1	49% (active)
CCOC(=O)c1c(NC(=O)/C=C/c2ccco2)sc(C)c1C	0.59%
Cc1[nH]c2ccccc2c1CCN(Cc1cccs1)C(=S)NC(C)(C)C	3.98%
Cc1nc([N+](=O)[O-])c(NCCCO)n1Cc1ccccc1	8.64%
Cc1cnc(C(=O)Oc2cccc(Cl)c2Cl)cn1	9.01%
COC(=O)C1CCN(C(=O)c2cc(=O)[nH]c3ccccc23)CC1	1.35%
CCCCOC(=O)CNc1nnc(SCC(=O)OCC)[nH]c1=O	15.6%
CCCc1c(C)nc2c(Br)cccc2c1Cl	2.17%
Cn1c(C(=O)N2CCCC(C(=O)NCc3ccccc3)C2)cc2sccc21 (stereo not given)	3.21%
Cc1ccc(C2(c3ccc(C)cc3)NC(=O)N(Cc3c(C)noc3C)C2=O)cc1	6.73%
CCc1c(-c2ccccc2)nc(N)c(C#N)c1-c1cccs1	6.16%
Clc1ccccc1CSc1nnc(-c2ccco2)c(-c2ccco2)n1	37% (active)
COc1ccccc1N1CCN(c2nc(C)cc(=O)[nH]2)CC1	1.46%
O=C(NC1CCCCC1)N1CCc2[nH]c3ccccc3c2C1	16.5%
CCOCC(=O)NCc1ccc2c(c1)cc(C)n2C	19.5%

SMILES	inhibition
COc1c(O)ccc2c1CN1CCc3cc4c(cc3C1C2)OCO4 (stereo not given)	33.7% (active)
CCc1nnc(SCc2cccc(F)c2)nc1CC	1.39%
Cc1ccc(NC2CCCN(C(=O)CCC3(C)CC3)C2)cc1C (stereo not given)	4.16%
CCCCCCCC1(C)NC(=O)N(CC(=O)Nc2cc(C)on2)C1=O (stereo not given)	3.89%
CCOC(=O)c1sc2nc(C)nc(SCC(N)=O)c2c1C	3.97%
Cn1sc(=O)c2cc(S(=O)(=O)NC3CC3)ccc21	2.2%
N#Cc1c(N2CCCCC2)nc(N)c2c(N)nc(SCC(=O)O)cc12	34.7% (active)
CN(C)c1ccc(Nc2c3c4c(cccc4n(C)c2=O)C(=O)c2ccccc2-3)cc1	54.3% (active)
COc1ccc2cc(C(=O)C3CCCN(C(=O)c4sc(C)nc4C)C3)ccc2c1 (stereo not given)	3%
COC(=O)C[n+]1cccc2ccccc21	173% (active)
COc1ccc2nc(SCc3ccccc3)nc(C)c2c1	1.64%
COc1ccccc1C1CCN(c2ccc([N+](=O)[O-])cn2)CC1	6.64%
COc1cc(/C=C/C2=CC(C)(C)NC(=S)N2)cc(OC)c1OC	-3.53%
CCOc1ccc(-n2c(SCC(=O)NC3CCS(=O)(=O)C3)nnc2-c2cccnc2)cc1 (stereo not given)	-6.49%
Cc1ccc(S(=O)(=O)CC(=O)NC(C)c2ccccc2)cc1 (stereo not given)	-0.31%
CC(C)(C)n1ncc2c(=O)n(Cc3ccc(Cl)cc3)cnc21	4.43%
CC(C)(C)CC(C)(C)NCC(O)COCCOc1ccc(Br)cc1 (stereo not given)	-1.57%
O=C(COc1ccc(/C=N/NS(=O)(=O)c2ccccc2)cc1)NCCc1ccccc1	5.85%
O=C1CCCN1CCCNC(=S)Nc1ccc(F)c(Cl)c1	5.5%
CCc1cccc(C)c1N(C(=O)Cn1c(CO)nc2ccccc21)C(C)COC (stereo not given)	58.5% (active)
CN(C(=O)COC(=O)c1nc(Cl)ccc1Cl)C1CCS(=O)(=O)C1 (stereo not given)	-2.39%
O=C(Nc1ccccc1N1CCCC1)c1ccc(F)c(S(=O)(=O)N2CCOCC2)c1	1.14%
Cc1cc(NC(=O)C(C)SCC(=O)Nc2ccccc2N2CCCCC2)no1 (stereo not given)	-2.56%

SMILES	inhibition
COc1ncnc2c1N=C1CC(C)(C)CC(N)=C1S2	163% (active)
CC(C)(C)c1ccc(/C=C2\Oc3c(ccc(O)c3CN3CCN(CCO)CC3)C2=O)cc1	53.5% (active)
Cc1cc2oc3ccc(NCCC4CCCN4C)cc3c(=O)c2cc1C (stereo not given)	40.9% (active)
O=C(Nc1nnc(SCc2ccccc2Cl)s1)c1cccc([N+](=O)[O-])c1	9.99%
O=C(Cn1cnc2ccccc21)Nc1ccccc1-c1ccccc1	7.35%
COc1ccc(CNc2nnnn2C)cc1	-1.64%
COc1cccc(Nc2ncccc2C(=O)O)c1	6.39%
Cc1cc2occ(CC(=O)NNC(=O)c3ccccc3F)c2cc1C	0.46%
COc1cccc2c1OCC(CN1CCN(C3CCCCC3)C(CCO)C1)=C2 (stereo not given)	2.11%
O=S(=O)([N-]c1nc2ccccc2nc1-[n+]1ccc(Cc2ccccc2)cc1)c1ccc(Br)s1	82.6% (active)
Cc1ccc(-c2noc(C3CCCN(C(=O)c4cccc(Cl)c4)C3)n2)o1 (stereo not given)	-3.97%
CCOC(=O)C(Cc1ccccc1)NC(=O)CCC(=O)c1ccc(OC)cc1 (stereo not given)	6.1%
O=C(CNC(=O)Cc1ccccc1)N=Nc1c(O)[nH]c2ccc(Br)cc12	10.3%
CC(CCc1ccccc1)NCC(O)c1cccc([N+](=O)[O-])c1 (stereo not given)	1.94%
CCCC(C)c1nnc(NC(=O)C2CC(=O)N(c3ccc(OCC)cc3)C2)s1 (stereo not given)	7.2%
CCc1ccccc1NC(=O)NCCN1CCCCC1	5.44%
CCOCCCNC(=O)C(NC(=O)CNC(=O)c1ccccc1)c1ccc(OC)cc1 (stereo not given)	3.02%
Cc1ccc2[nH]c(C(=O)O)c(NC(=O)c3ccccc3[N+](=O)[O-])c2c1	3.72%
Cc1ccnc(NC(=O)c2ccoc2C)c1	32.4% (active)
O=C(O)/C=C/c1ccc(S(=O)(=O)N2CCCCCC2)cc1	-3.18%
Cc1cc(F)ccc1N1CCC(N2CCN(C)C(CCO)C2)CC1 (stereo not given)	8.78%
